Among the data in PubChem BioAssay (NCI) are growth values, retold here.

Compounds without any hit were thinned out: in the full panel of roughly 83,000, 20% have a hit.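 Method: cells in 96-well plates; compound added at one concentration; 48 h incubation; percent growth measured; values under 10 scored active.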 Calls of active or inactive are those of the source.

This test has as its system SNB-75 CNS. The experiment in a line: NCI-60 one-dose screen, 48 h (100 = growth as untreated, 0 = no growth, -100 = all killed). The following applies: 10 µM unless noted. How it is done: Growth inhibition of the SNB-75 human tumor cell line is measured as a screen for anti-cancer activity. Cells are grown in 96 well plates and exposed to the test compound for 48 hours. Compounds are tested at a single concentration, which is 10^-5 M for most compounds. The reported endpoint is percent growth (GI% or GIPRCNT), where numbers from 0 - 100% represent growth inhibition, and numbers from -100% - 0 represent cell death. For example, a value of 40 represents 60% growth inhibition. A value of 0 means no net growth occurred over the course of the experiment. A value of -40 indicates 40% of cells at the beginning of the experiment died by the end of the experiment. A value of -100 means all cells are dead at the end of the experiment.
NCI-60 Human Tumor Cell Lines Screen was performed using the standard one-dose NCI protocol, which is described in more detail at https://dtp.cancer.gov/discovery_development/nci-60/default.htm.
Compounds with GIPRCNT values below 10 were considered active. Activity score was based on GIPRCNT using the following formula: […]
Score is 0 for GIPRCNT values of 100 or above, 50 for GIPRCNT values of 0, and 100 for GIPRCNT values of -100.
`CCC12CCC3c4ccc(O)cc4CCC3C1CC(O)C2O` (stereo not given): the growth is 65.8% (inactive). Turning to `COc1ccc(OC2=CC(=O)c3ccc(C)nc3C2=O)cc1`, the growth was 53.4% (inactive).

With `COc1cc(/C=C/C(=O)CC(=O)/C=C/c2cc(Br)c(OC)c(OC)c2)cc(Br)c1OC`, the growth was 93.7% (inactive).

For `CC1=C(C/C=C(\C)CCC[C@H](C)CCC[C@H](C)CCCC(C)C)C(=O)c2ccccc2C1=O`, the growth was 95.1% (inactive). For `CCOC(=O)C(CC(c1ccccc1)N1CCCCC1)[N+](=O)[O-]` (stereo not given) the value was 86% (inactive); for `COc1ccc(-c2c(-c3cc4c(c(OC)c3OC)OCO4)noc2N)cc1`, 22.8% (inactive). For `C=CC(=O)N1CC2(CC(n3nc(-c4ccc(Oc5ccccc5)cc4)c4c(N)ncnc43)C2)C1` the value was -13.6% (active).

Turning to `O=C1NC(=O)C(CSc2ccccc2)(c2ccccc2)N1` (stereo not given), the growth is 83.9% (inactive).

As for `COc1cc(-c2nc(Nc3nc4ccccc4[nH]3)nc(N)c2C#N)cc(OC)c1OC`, the growth was 29.2% (inactive). In the case of `CN1CCn2c(c(Sc3ccc(C(=O)NO)cc3)c3ccccc32)C1=O`, the growth is -17.2% (active).

With `COC1(OC)C2(Cl)C=C(c3ccccc3)C1(Cl)C(Cl)=C2Cl` (stereo not given), the growth was 67% (inactive). The same measure for `Cc1nc2cc(Nc3nc(Nc4ccc(F)cc4)nc(N4CCCC4)n3)ccc2n1Cc1ccccc1`: -15.1% (active); for `COc1ccc(OC)c(C2C(C#N)=C(N)Oc3cc(O)ccc32)c1` (stereo not given): 91.5% (inactive). For `CN(C)C(=S)SCN1C(=O)c2ccc([N+](=O)[O-])cc2S1(=O)=O` the value was 99.9% (inactive); for `Cc1ccc(NS(=O)(=O)c2ccc(-c3cnc(C4CC4)o3)cc2)cc1`, 18.8% (inactive). As to `COc1ccc(/C=C2\Oc3cc(C)c(Cl)cc3C2=O)cc1OC`, the growth is 101% (inactive).

As to `C[C@]1(CO)C[C@@H](O)C[C@]2(C)[C@@H]1CC[C@@]13C[C@@H]4[C@@H](C[C@H]12)[C@]4(C)C3`, the growth is 88.9% (inactive). The same measure for `CCSc1nnc2c3cc(Br)ccc3n(C)c2n1`: 92.6% (inactive); for `CC(=O)c1cc(C)c(OC(=O)c2ccccc2)c(C)c1`: 82.6% (inactive).

As to `Cc1cc(C)c(S(=O)O)c(C)c1`, the growth was 86.6% (inactive). The same measure for `CCC(=O)Nc1nnc(Cc2ccc(OC)c(OC)c2)s1`: -83.3% (active); for `CCOC(=O)c1c(Cl)c2c(n1Cc1cc(OC)cc(OC)c1)-c1oncc1CCC2`: 1.91% (active); for `O=C(c1ccccc1)C(Br)C(Br)c1cccc([N+](=O)[O-])c1` (stereo not given): 80.9% (inactive). The same measure for `Cc1ccc(S(=O)(=O)N2CCc3ccc(O)c4c3C2Cc2ccc3c(c2-4)OCO3)cc1` (stereo not given): 5.09% (active); for `COc1cc(/C=C/C(=O)C2=C(/C=C/c3ccc(O)c(OC)c3)NC(=O)NC2c2ccc(O)c(OC)c2)ccc1O` (stereo not given): 65.8% (inactive); for `COC(=O)c1cc(-c2ccc(C)cc2)n(C(=O)CSc2nc3sc(C(N)=O)c(C)c3c(=O)n2Cc2ccccc2)n1`: 83.3% (inactive). Regarding `Cc1ccc(S(=O)(=O)N2CCc3ccc(O)c4c3C2CCc2ccccc2-4)cc1` (stereo not given), the growth is 91.6% (inactive). For the molecule `Cc1ccc2c(N/N=C\c3ccco3)cc(C)nc2n1`, the growth is 85.5% (inactive). For `O=c1nc(NO)[nH]c(=O)n1Cc1ccccc1` the value was 92.8% (inactive); for `NC(=O)c1cccc(-n2ccc3cc(NC(=O)Nc4ccc(Cl)c(Cl)c4)ccc32)n1`, 68.5% (inactive); for `COc1ccc(-c2cc(=O)oc3c4c(ccc23)OCN(Cc2ccc(F)cc2)C4)cc1`, 69.7% (inactive).

Consider `Cc1ccc(C)c2c1sc1nc3nc4sc5ccccc5n4c(=N)c3c(=O)n12`, for which the growth is 73.7% (inactive). For `Cc1cc(=O)[nH]n1-c1cc(Cl)ccc1N` the value was 88.4% (inactive). Turning to `COc1cccc(C2CC(=O)Nc3cc4c(cc32)CCC4)c1OC` (stereo not given), the growth is 35.3% (inactive).

As for `COc1ccc(OC)c(/C=C2\Oc3cc(O)ccc3C2=O)c1`, the growth was 88.6% (inactive).

In the case of `Cn1c2ccccc2c2nn(C(=O)c3ccccc3)c(=O)nc21`, the growth is 105% (inactive). The same measure for `COc1ccc(-c2nc3sccn3c2/C=C/C(=O)c2cc(OC)c(OC)c(OC)c2)cc1OC`: -8.25% (active); for `Cn1c2ccc(Cl)cc2c2nn(C(=O)c3ccccc3)c(=O)nc21`: 88.3% (inactive); for `Oc1ccccc1/C=N/Nc1nc2ccccc2s1`: 45.6% (inactive). The same measure for `O=S(=O)(Nc1ccccc1Cl)c1ccc(-c2cnc(C3CC3)o2)cc1`: -13.4% (active).
